Only some compounds are listed: those with a hit (about 0.44% of all), similar ones and a draw of the others.
GFP derepression: epigenetic modulators derepressing GFP locus in mouse cells | mouse C127i GFP locus derepression, cytometry, 30 h | Potency, µM (doses to about 46.1 µM) | 68,000 compounds, 0.09% hits | AID 597
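Murine C127i mammary cells carrying a silenced, stably integrated CMV-driven GFP reporter were treated with compound for 30 hours at 37 C. After PBS washes, GFP-positive cells were counted by laser-scanning microplate cytometry.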
HBB splicing: modulators of hemoglobin beta chain splicing. HBB splicing reporter cell assay, activation; EGFP reporter with mutant IVS2-654 intron; response scale: normalised to 500 nM splice-correcting PNA. AID 925. Potency, µM (doses to about 46.1 µM), hits mostly activators. 65,000 compounds, 0.06% hits
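HeLa cells stably expressing EGFP interrupted by mutant beta-globin intron 2 (IVS2-654), 500/well in 2% FCS. Treated with compound for 2 days at 37C. Splicing correction scored as total well GFP intensity (488 nm excitation, 500-520 nm emission); 500 nM antisense PNA served as control.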
Hsp90 Hop PPI: changes Hsp90-Hop TPR2A binding signal, up or down; AID 595; 71,000 compounds, 0.44% hits; AlphaScreen TPR2A-His6 binding biotin-Hsp90 C-terminal peptide; Potency, µM (titrated, usually from 57 µM); active means well fitted curve in either direction with a large enough effect; inconclusive means small, poorly fitted or top-dose-only effect, or another doubt
Ub-GFP proteasome: proteasome inhibitors stabilizing ubiquitin-GFP reporter; AID 526; Ubiquitin-GFP reporter cells, proteasome inhibition, GFP fluorescence; response scale: untreated = 0%, 10 µM MG-132 = 100%; 67,000 tested, under 10 active; Potency, µM (series often up to 45.9 µM), actives largely listed as activators; active means well fitted activation curve with a large enough effect, not every such curve was filed as active; inconclusive means small, poorly fitted or top-dose-only effect, or another doubt; inactive means no such curve, though single readings can be large or run the other way
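Proteasome blockade was scored as a rise in GFP-expressing U2OS cells carrying a ubiquitin(G76V)-GFP construct, imaged after 4 hr compound treatment at 37 °C across a 46 uM–2.9 nM series.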
USP2a inh: blocks human ubiquitin-specific protease USP2a | O75604 | USP2a enzymatic assay, qHTS inhibition | Potency, µM (highest dose often 38.3 µM), usual class: inhibitors | 60,000 compounds, 0.1% hits | AID 927; further: nearly all actives have a fitted effect of over 60% in size
Target sequence (O75604 whole entry, looked up): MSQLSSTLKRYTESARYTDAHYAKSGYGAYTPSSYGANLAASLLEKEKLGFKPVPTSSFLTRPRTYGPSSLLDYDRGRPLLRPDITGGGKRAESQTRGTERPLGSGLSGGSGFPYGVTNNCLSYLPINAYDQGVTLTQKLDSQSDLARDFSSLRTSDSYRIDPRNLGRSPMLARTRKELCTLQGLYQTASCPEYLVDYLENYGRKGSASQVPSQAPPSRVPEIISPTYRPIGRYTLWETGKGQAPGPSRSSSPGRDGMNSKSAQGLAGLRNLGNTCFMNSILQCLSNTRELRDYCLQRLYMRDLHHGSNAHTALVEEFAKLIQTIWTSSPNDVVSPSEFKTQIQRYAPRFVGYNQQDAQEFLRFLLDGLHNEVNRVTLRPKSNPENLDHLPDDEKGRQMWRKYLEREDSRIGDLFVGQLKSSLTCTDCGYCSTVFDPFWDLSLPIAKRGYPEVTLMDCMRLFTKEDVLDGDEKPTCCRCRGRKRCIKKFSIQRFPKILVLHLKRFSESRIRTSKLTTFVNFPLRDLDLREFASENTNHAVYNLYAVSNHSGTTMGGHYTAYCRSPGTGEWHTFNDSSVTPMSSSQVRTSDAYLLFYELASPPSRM
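Coupled readout: USP2-cleaved Ub-PLA2 (20nM final) turns over NBD C6-HPC (20uM final), Ex 460nm/Em 535nm after 2.5 h, time-zero read flagging artifacts. Enzyme (20nM final, pH 8.0 Tris) given 30 min RT with compound first; NEM defines full inhibition.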
A number is an active result; n = inactive; u = inconclusive; x = not tested or not shown; ! = a repeat was not active; [ ] = dose if it differs, or a comment. Unless noted, the call rests on the fitted dose curve; in most records, active means well fitted curve in the direction sought with a large enough effect; inconclusive means small, poorly fitted or top-dose-only effect, or another doubt; inactive means no such curve, though single readings can be large; an effect the other way counts as inactive or inconclusive.

SMILES | GFP derepression | HBB splicing | Hsp90 Hop PPI | Ub-GFP proteasome | USP2a inh
N#C/C(=C\c1ccc(O)c(O)c1)C(=O)NCCCc1ccccc1 | n | n | 5.01µM! | n | n
CCN(CC)c1nc2cc(OC)ccc2cc1C#N | n | n | 25.1µM | n | n
COc1ccc(NC(=O)/C=C\c2ccc(Cl)cc2)cc1 | n | n | n | n | n
O=[N+]([O-])c1cc(Cc2cc([N+](=O)[O-])c3cccnc3c2O)c(O)c2ncccc12 | n[9.22 µM] | n[9.22 µM] | 1.58µM | n[9.17 µM] | x
COC(=O)C[C@@H]1O[C@H]1[C@H](C)[C@@H](OC)C(C)C | x | n[9.22 µM] | x | x | x
C/C(CCN1CCc2nc(-c3ccccc3)c(-c3ccccc3)cc2C1)=N\OC[C@@H](O)COCc1ccco1 | x | n[9.22 µM] | x | x | x
O=C(O)C(S)[C@@H](S)C(=O)O (stereo partly specified) | x | x | x | x | n
CC1(C)Cc2c(C#N)c(N3CCCC3)nc(-c3ccco3)c2CO1 | x | n | 25.1µM | n | x
c1ccc(-c2ccccn2)nc1 | n | n | 12.6µM | n | n
O=C(CSc1nc2nc(-c3cccs3)cc(C(F)(F)F)c2c(=O)[nH]1)NCc1ccco1 | n | n | n | n | 2µM
Cc1ccc(Oc2cc(C)nc(-c3ccccc3O)n2)cc1 | n | n | n | n | n
Cc1ccc(NC(=O)c2ccccc2C(=O)O)cc1C | n[9.22 µM] | n[9.22 µM] | n[11 µM] | n[9.17 µM] | x
C[C@@]12C(=O)OC(=O)[C@@]1(C)[C@H]1CC[C@@H]2O1 | n[9.22 µM] | n | u | n | n
O=C(/C=C\c1ccc(O)c(O)c1)O[C@H]1C[C@@](O)(C(=O)O)C[C@H](O)[C@@H]1O | n[9.22 µM] | x | n | n | x
COc1ccc(CNc2nc3c(c(=O)n(Cc4ccc(F)cc4)c(=O)n3C)n2C)cc1 | n | n | n | n | n
Cc1cccc2cc(C#N)c(SCC(=O)N3CC(=O)Nc4ccccc43)nc12 | 15.8µM | u | n | n | n
CCN(CC)c1nc(C#N)cc(-c2ccc(OC)cc2)n1 | n | n[1.84 µM] | 25.1µM | n | n
Cc1cc(OCc2ccc(F)cc2)nc(-c2ccccc2O)n1 | n | n[9.22 µM] | 25.1µM | n | n
CCOC(=O)c1[nH]cnc1C(=O)O | n | n | 25.1µM | n | x
N=c1oc2c3c4c(cc2cc1C(=O)Nc1ccccc1)CCCN4CCC3 | n | 3.16µM | n | u | n
CC1(C)Cc2c(C#N)c(NCc3ccco3)nc(-c3ccco3)c2CO1 | n | x | x | x | x
NCCNCCNCCNCCN | x | n | 5.01µM | x | x
Cc1cc(Oc2ccc(Cl)cc2)nc(-c2ccccc2O)n1 | n | n | n | n | n
COC(=O)C1=C(C)NC(C)=C(C(=O)OCCSc2ccccc2)[C@@H]1C | n | x | 39.8µM | n | x
N#Cc1ccc(NC(=O)c2cc3cc4c5c(c3oc2=N)CCCN5CCC4)cc1 | 10µM | n | n | n | n
SMILES | GFP derepression | HBB splicing | Hsp90 Hop PPI | Ub-GFP proteasome | USP2a inh
C[C@@H](C(=O)O)c1ccc(C[C@@H]2CCCC2=O)cc1 | n | n | n | n | n
COc1ccccc1-c1ccc2ncnc(N(C)C)c2c1 | n[9.22 µM] | n | n | n | n
O=C(O)c1cc(-c2ccc3cc4c(cc3c2)OCO4)nc2ccccc12 | n[9.22 µM] | n[9.22 µM] | n[11 µM] | n[9.17 µM] | x
NNC(=O)CCSc1ccccc1 | n[9.22 µM] | n[9.22 µM] | n[11 µM] | n[9.17 µM] | x
Cc1cc(N)c2ccccc2[n+]1CCCCCCCCCCCCCC[n+]1c(C)cc(N)c2ccccc21 | n | n | u | n | 15.8µM
CCCCn1nc(NC(=O)c2cccs2)c2cc3cc(OC)ccc3nc21 | n | n[0.369 µM] | 20µM | n | n
COc1ccc([C@@H]2CC(=O)c3c(O)cc(O[C@@H]4O[C@@H](CO[C@@H]5O[C@@H](C)[C@@H](O)[C@@H](O)[C@H]5O)[C@@H](O)[C@@H](O)[C@H]4O)cc3O2)cc1O | n[9.22 µM] | x | n | n | x
Nn1c(-c2ccccn2)nnc1-c1ccccn1 | n | n | u | n | n
N#CC1=C(SCC(=O)c2ccc(Cl)cc2)NC2=C(C(=O)CCC2)C1c1ccco1 (stereo unspecified) | 10µM | x | x | x | x
COC(=O)CNC(=O)[C@@]1(C)C=C[C@@H](Cc2ccccc2)N1C(C)=O | x | n | n | x | x
C=CC1=C(C)C2=Cc3c(C=C)c(C)c4[n]3[Sn+2][n]3c(c(C)c(CCC(=O)O)c3=CC3=NC(=C4)C(C)=C3CCC(=O)O)=CC1=N2 | n | x | 31.6µM | n | x
Nc1nc(SCC(=O)NCc2ccco2)[nH]c(=O)c1-c1ccccc1 | n | n | n | n | n
COC1=CC(=O)C[C@@H](C)[C@@]12Oc1c(Cl)c(OC)cc(OC)c1C2=O | n[9.22 µM] | x | n | n | x
COc1ccc(CCN2CCC(Nc3nc4ccccc4n3Cc3ccc(F)cc3)CC2)cc1 | 10µM! | n | n | n | n
c1cnc2c(c1)ccc1cccnc12 | n[9.22 µM] | n[9.22 µM] | 0.631µM | n[9.17 µM] | n
O=c1cc(-c2ccccc2)oc2cc(O[C@H]3O[C@H](CO)[C@@H](O)[C@H](O)[C@@H]3O)c(O)c(O)c12 | n[9.22 µM] | x | n | n | x
C[C@H]1CN(S(=O)(=O)c2cccc3cnccc23)CCN1 | n | n | n | n | n
C[C@H](O)[C@H](O)[C@@H](O)c1cnc2nc(N)[nH]c(=O)c2n1 | n[9.22 µM] | x | n | n | x
C=C1CC[C@H]2C(C)(C)[C@H](O)CC[C@]2(C)[C@@H]1COc1ccc2ccc(=O)oc2c1 | n[9.22 µM] | x | n | n | x
O=C(Nc1nccs1)Oc1ccccc1 | n | n | n | n | n
CC1=NN(c2ccc(S(=O)(=O)O)cc2)C(=O)/C1=C\c1ccc(Cl)cc1 | n[9.22 µM] | n[9.22 µM] | n[11 µM] | n[9.17 µM] | x
CN(C)CCNc1nc(-c2ccco2)c2c(c1C#N)CC(C)(C)OC2 | n | x | x | x | x
N#C/C(=C\c1ccc(O)c(O)c1)C(=O)OCCc1cccs1 | n | x | 3.98µM | n | x
S=C(Nc1ccccc1)Nc1nccs1 | 31.6µM | n | n | n | n
COC(=O)c1cc(-c2ccc3c(c2)OCO3)nc2ccccc12 | n | n[9.22 µM] | 25.1µM | n | n
SMILES | GFP derepression | HBB splicing | Hsp90 Hop PPI | Ub-GFP proteasome | USP2a inh
C[C@H]1[C@H](C)CC[C@@]2(C(=O)O)CC[C@]3(C)C(=CC[C@H]4[C@@]5(C)C[C@@H](O)[C@H](O)[C@@](C)(CO)[C@@H]5CC[C@@]43C)[C@@H]12 | n[9.22 µM] | x | n | n | x
CC1(C)[C@@H](O)CC[C@@]2(C)[C@H]1CC[C@]1(C)[C@H]2C(=O)C=C2[C@@H]3C[C@@](C)(C(=O)O)CC[C@]3(C)CC[C@@]21C | n[9.22 µM] | x | n | n | x
CCCCN(C)c1nc(-c2ccco2)c2c(c1C#N)CC(C)(C)OC2 | x | n | 25.1µM | n | x
Oc1cc(O)cc(/C=C\c2ccc(O)c(O)c2)c1 | n | n | u | n | n
O=Nc1c(-c2c(O)[nH]c3cc(Br)ccc23)[nH]c2ccccc12 | x | x | x | x | 12.6µM
CCOC(=O)CSc1cccc2cccnc12 | u | n | 15.8µM | n | n
COCCn1c(=O)c(-c2cn(C)c3ccccc23)nc2cnc(Oc3ccc(OC)cc3)nc21 | n[9.22 µM] | n | n | n | n
c1ccc(Cn2c(-c3ccco3)nc3nc4ccccc4nc32)cc1 | n | n | n | n | n
Cc1cc(OC2CCCCC2)nc(-c2ccccc2O)n1 | n | n[0.0738 µM] | 3.16µM | n[9.17 µM] | n[7.66 µM]
COc1ccccc1Cn1c(-c2ccco2)nc2nc3ccccc3nc21 | 12.6µM | n | n | n | n
